According to the supplement of paper PMC7726561:

B1: unnamed (peptide)
chain: HFDPEVYL
B2: unnamed (peptide)
chain: VTDPRVVDL
B3: unnamed (peptide)
chain: NPDDVFREF
B4: unnamed (peptide)
chain: VWDLFPEADKV
B5: unnamed (peptide)
chain: AWDIAIATM
B6: unnamed (peptide)
chain: FYDVQFKEL
B7: unnamed (peptide)
chain: VLDDKLVFV
B8: unnamed (peptide)
chain: TYEGKPIFL
B9: unnamed (peptide)
chain: IFSEKPVFV
B10: unnamed (peptide)
chain: QFDNYGEEF
B11: unnamed (peptide)
chain: FFEVSPVSF
B12: unnamed (peptide)
chain: VFDEAVRV
B13: unnamed (peptide)
chain: FYDERIVVV
B14: unnamed (peptide)
chain: IWDETPLYF
B15: unnamed (peptide)
chain: LWDSAVSHF
B16: unnamed (peptide)
chain: FWDDAVKEV
B17: unnamed (peptide)
chain: YFDPANGKF
B18: unnamed (peptide)
chain: LFHPSNVEM
B19: unnamed (peptide)
chain: VFDVLDGEEM
B20: unnamed (peptide)
chain: VIDEPVRL
B21: unnamed (peptide)
chain: FFDEVVKQM
B22: unnamed (peptide)
chain: VFDEAIRAV
B23: unnamed (peptide)
chain: IYDPNLAFL
B24: unnamed (peptide)
chain: SFDDTNEKF
B25: unnamed (peptide)
chain: TFDVAPSRLDF
B26: unnamed (peptide)
chain: HYDEQQNFF
B27: unnamed (peptide)
chain: TFDPMTRQI
B28: unnamed (peptide)
chain: HYDPATEEF
B29: unnamed (peptide)
chain: SYDPTIENTF
B30: unnamed (peptide)
chain: KFDPVGEIL
B31: unnamed (peptide)
chain: AWEERETIL
B32: unnamed (peptide)
chain: LFDLGGQYL
B33: unnamed (peptide)
chain: AHDVDPIEL
B34: unnamed (peptide)
chain: SFDLLPREF
B35: unnamed (peptide)
chain: SFDPSRTF
B36: unnamed (peptide)
chain: SFDSALQSV
B37: unnamed (peptide)
chain: FYDLYGGEKF
B38: unnamed (peptide)
chain: LFDDIDHNM
B39: unnamed (peptide)
chain: TYDLQESNV
B40: unnamed (peptide)
chain: VFPKEPVEL
B41: unnamed (peptide)
chain: MFDKDVVML
B42: unnamed (peptide)
chain: SFDTGFTSF
B43: unnamed (peptide)
chain: AWDKEPVLV
B44: unnamed (peptide)
chain: FWDPSVNLF
B45: unnamed (peptide)
chain: TFDSTIHF
B46: unnamed (peptide)
chain: IYDVQHANL
B47: unnamed (peptide)
chain: VFDPVTKL

What follows are sequences tested against HLA-C*04:01 (assay: thermal melting temperature (Tm) of peptide-HLA complex; higher = more thermostable pHLA complex). Conditions: C1R-A*02:01.
Experimental: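 Endogenous HLA-C*04:01 ligands were detected in the thermostability assays of both the C1R-A*02:01 and C1R-B*07:02 lines. Lysates were heated 10 min at 37-73 °C and pHLA immunoprecipitated with W6/32. Peptides were quantified by DIA-MS and Tm was taken from a logistic sigmoid fit.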

For B1, which thermal melting temperature is on record?
The thermal melting temperature was 54.6 °C.

For B2, which thermal melting temperature is on record?
The thermal melting temperature was 53.8 °C.

B3 was tested. Which thermal melting temperature did it give?
The thermal melting temperature was 61.2 °C.

B4 was tested. Which thermal melting temperature did it give?
Its thermal melting temperature is 54.5 °C.

B5 was tested. Which thermal melting temperature did it give?
Its thermal melting temperature is 50.9 °C.

For B6, which thermal melting temperature is on record?
The thermal melting temperature was 53.1 °C.

How did the thermal melting temperature turn out when B7 was run?
The thermal melting temperature was 61.8 °C.

How did the thermal melting temperature turn out when B8 was run?
The thermal melting temperature was 52.9 °C.

B9 was tested. Which thermal melting temperature did it give?
Its thermal melting temperature is 60 °C.

For B10, which thermal melting temperature is on record?
Its thermal melting temperature is 50.8 °C.

B11 was tested. Which thermal melting temperature did it give?
The thermal melting temperature was 49.9 °C.

For B12, which thermal melting temperature is on record?
The thermal melting temperature was 52.4 °C.

How did the thermal melting temperature turn out when B13 was run?
The thermal melting temperature was 63.9 °C.

Which thermal melting temperature does the source give for B14 here?
The thermal melting temperature was 50.8 °C.

Which thermal melting temperature does the source give for B15 here?
Its thermal melting temperature is 55.1 °C.

How did the thermal melting temperature turn out when B16 was run?
The thermal melting temperature was 46.6 °C.

For B17, which thermal melting temperature is on record?
Its thermal melting temperature is 57.6 °C.

For B18, which thermal melting temperature is on record?
Its thermal melting temperature is 46 °C.

With B19 as the sequence, how does the thermal melting temperature read?
Its thermal melting temperature is 53.4 °C.

For B20, which thermal melting temperature is on record?
The thermal melting temperature was 50 °C.

For B21, which thermal melting temperature is on record?
Its thermal melting temperature is 58.8 °C.

B22 was tested. Which thermal melting temperature did it give?
Its thermal melting temperature is 61.2 °C.

How did the thermal melting temperature turn out when B23 was run?
The thermal melting temperature was 58.9 °C.

How did the thermal melting temperature turn out when B24 was run?
The thermal melting temperature was 49.8 °C.

How did the thermal melting temperature turn out when B25 was run?
The thermal melting temperature was 60.1 °C.

For B26, which thermal melting temperature is on record?
The thermal melting temperature was 53.5 °C.

With B27 as the sequence, how does the thermal melting temperature read?
Its thermal melting temperature is 54.1 °C.

Which thermal melting temperature does the source give for B28 here?
The thermal melting temperature was 60.2 °C.

For B29, which thermal melting temperature is on record?
Its thermal melting temperature is 54.9 °C.

B30 was tested. Which thermal melting temperature did it give?
The thermal melting temperature was 55.9 °C.

Which thermal melting temperature does the source give for B31 here?
Its thermal melting temperature is 57.8 °C.

How did the thermal melting temperature turn out when B32 was run?
The thermal melting temperature was 48.8 °C.

With B33 as the sequence, how does the thermal melting temperature read?
Its thermal melting temperature is 45.7 °C.

With B34 as the sequence, how does the thermal melting temperature read?
Its thermal melting temperature is 54.7 °C.

For B35, which thermal melting temperature is on record?
Its thermal melting temperature is 53.7 °C.

B36 was tested. Which thermal melting temperature did it give?
The thermal melting temperature was 56.4 °C.

Which thermal melting temperature does the source give for B37 here?
Its thermal melting temperature is 48.8 °C.

For B38, which thermal melting temperature is on record?
Its thermal melting temperature is 52.6 °C.

Which thermal melting temperature does the source give for B39 here?
The thermal melting temperature was 57.5 °C.

For B40, which thermal melting temperature is on record?
Its thermal melting temperature is 52.4 °C.

With B41 as the sequence, how does the thermal melting temperature read?
Its thermal melting temperature is 48.9 °C.

Which thermal melting temperature does the source give for B42 here?
The thermal melting temperature was 48.1 °C.

With B43 as the sequence, how does the thermal melting temperature read?
Its thermal melting temperature is 57.8 °C.

Which thermal melting temperature does the source give for B44 here?
Its thermal melting temperature is 53.7 °C.

For B45, which thermal melting temperature is on record?
The thermal melting temperature was 55.9 °C.

B46 was tested. Which thermal melting temperature did it give?
The thermal melting temperature was 50.7 °C.

Which thermal melting temperature does the source give for B47 here?
Its thermal melting temperature is 48.3 °C.

Same assay, conditions: C1R-B*07:02

B1 was tested. Which thermal melting temperature did it give?
Its thermal melting temperature is 53.2 °C.

B2 was tested. Which thermal melting temperature did it give?
The thermal melting temperature was 52.7 °C.

How did the thermal melting temperature turn out when B3 was run?
Its thermal melting temperature is 62.7 °C.

Which thermal melting temperature does the source give for B4 here?
The thermal melting temperature was 52.4 °C.

Which thermal melting temperature does the source give for B5 here?
The thermal melting temperature was 49.6 °C.

For B6, which thermal melting temperature is on record?
The thermal melting temperature was 52.5 °C.

For B7, which thermal melting temperature is on record?
The thermal melting temperature was 48.9 °C.

With B8 as the sequence, how does the thermal melting temperature read?
The thermal melting temperature was 51.5 °C.

B9 was tested. Which thermal melting temperature did it give?
Its thermal melting temperature is 57 °C.

B10 was tested. Which thermal melting temperature did it give?
Its thermal melting temperature is 55.5 °C.

B11 was tested. Which thermal melting temperature did it give?
Its thermal melting temperature is 46.6 °C.

How did the thermal melting temperature turn out when B12 was run?
The thermal melting temperature was 50.6 °C.

How did the thermal melting temperature turn out when B13 was run?
Its thermal melting temperature is 62.3 °C.

How did the thermal melting temperature turn out when B14 was run?
The thermal melting temperature was 51.8 °C.

Which thermal melting temperature does the source give for B15 here?
Its thermal melting temperature is 55.6 °C.

Which thermal melting temperature does the source give for B16 here?
Its thermal melting temperature is 48.3 °C.

Which thermal melting temperature does the source give for B17 here?
Its thermal melting temperature is 57.5 °C.

How did the thermal melting temperature turn out when B18 was run?
Its thermal melting temperature is 46.4 °C.

With B19 as the sequence, how does the thermal melting temperature read?
The thermal melting temperature was 60.9 °C.

With B20 as the sequence, how does the thermal melting temperature read?
The thermal melting temperature was 50.3 °C.

How did the thermal melting temperature turn out when B21 was run?
Its thermal melting temperature is 60.5 °C.

For B22, which thermal melting temperature is on record?
Its thermal melting temperature is 61.5 °C.

For B23, which thermal melting temperature is on record?
Its thermal melting temperature is 56 °C.

How did the thermal melting temperature turn out when B24 was run?
Its thermal melting temperature is 48.2 °C.

How did the thermal melting temperature turn out when B25 was run?
The thermal melting temperature was 62.2 °C.

For B26, which thermal melting temperature is on record?
The thermal melting temperature was 53.3 °C.

Which thermal melting temperature does the source give for B27 here?
The thermal melting temperature was 57 °C.

How did the thermal melting temperature turn out when B28 was run?
Its thermal melting temperature is 58.2 °C.

B29 was tested. Which thermal melting temperature did it give?
The thermal melting temperature was 58.1 °C.

For B30, which thermal melting temperature is on record?
Its thermal melting temperature is 54.9 °C.

Which thermal melting temperature does the source give for B31 here?
Its thermal melting temperature is 56.3 °C.

For B32, which thermal melting temperature is on record?
The thermal melting temperature was 44.5 °C.

Which thermal melting temperature does the source give for B33 here?
Its thermal melting temperature is 46.9 °C.

For B34, which thermal melting temperature is on record?
The thermal melting temperature was 55.9 °C.

How did the thermal melting temperature turn out when B35 was run?
The thermal melting temperature was 52.8 °C.

With B36 as the sequence, how does the thermal melting temperature read?
Its thermal melting temperature is 60.7 °C.

B37 was tested. Which thermal melting temperature did it give?
The thermal melting temperature was 48.5 °C.

B38 was tested. Which thermal melting temperature did it give?
The thermal melting temperature was 53.7 °C.

Which thermal melting temperature does the source give for B39 here?
The thermal melting temperature was 55.5 °C.

Which thermal melting temperature does the source give for B40 here?
The thermal melting temperature was 52.2 °C.

How did the thermal melting temperature turn out when B41 was run?
The thermal melting temperature was 54.6 °C.

For B42, which thermal melting temperature is on record?
Its thermal melting temperature is 46.1 °C.

Which thermal melting temperature does the source give for B43 here?
Its thermal melting temperature is 57.6 °C.

How did the thermal melting temperature turn out when B44 was run?
The thermal melting temperature was 52.4 °C.

Which thermal melting temperature does the source give for B45 here?
Its thermal melting temperature is 58 °C.

How did the thermal melting temperature turn out when B46 was run?
Its thermal melting temperature is 53 °C.

Which thermal melting temperature does the source give for B47 here?
The thermal melting temperature was 48.6 °C.
